In all, about 340,000 compounds went through this assay and about 2,100 (0.62%) were called active.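 The calls were made as follows: active = first-screen hits whose inhibition reached a set limit at any dose in the follow-up dose series; inconclusive = inhibition above the set first-screen limit but never retested; inactive = the rest.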 These entries were drawn from the full list. Entries with a potency or affinity are not part of this list.
target: Rac GTPase-activating protein 1 (Homo sapiens) (UniProt Q9H0H5); assay: blockers of MgcRacGAP-driven Rac1 GTP hydrolysis – biochemical, ADP Hunter fluorescence, primary and confirmatory, confirmation (AID 624330); conditions: MgcRacGAP-stimulated Rac1 GTP hydrolysis, at 30 µM, active compounds read high, GST-tagged Rac1 F28L mutant substrate;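 also: fluorescence reports GDP produced by GAP-driven GTP hydrolysis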
Sequence (Q9H0H5 whole entry, looked up): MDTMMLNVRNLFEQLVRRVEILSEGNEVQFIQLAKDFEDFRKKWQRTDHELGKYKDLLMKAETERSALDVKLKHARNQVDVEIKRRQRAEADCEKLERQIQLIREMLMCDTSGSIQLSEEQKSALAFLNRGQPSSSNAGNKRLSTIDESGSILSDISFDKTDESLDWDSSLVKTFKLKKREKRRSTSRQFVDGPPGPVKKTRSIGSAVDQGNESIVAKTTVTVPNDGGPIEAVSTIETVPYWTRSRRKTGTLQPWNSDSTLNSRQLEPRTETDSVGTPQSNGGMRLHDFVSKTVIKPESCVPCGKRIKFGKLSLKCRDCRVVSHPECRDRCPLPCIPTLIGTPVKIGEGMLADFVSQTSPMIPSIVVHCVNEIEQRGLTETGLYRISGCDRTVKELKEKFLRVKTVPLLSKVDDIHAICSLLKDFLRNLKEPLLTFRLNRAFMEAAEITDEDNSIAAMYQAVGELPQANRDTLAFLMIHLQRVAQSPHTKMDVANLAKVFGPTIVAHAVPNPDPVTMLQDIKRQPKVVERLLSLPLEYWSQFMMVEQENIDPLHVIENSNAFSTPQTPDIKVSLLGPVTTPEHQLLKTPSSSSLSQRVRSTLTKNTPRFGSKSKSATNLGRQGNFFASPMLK

inhibition, inactive:
CC1=CC(C)(C)NC(=S)N1c1cccc2ccccc12 12.8%, O=C(O)CSc1nnc(Nc2ccccc2)n1-c1ccccc1 1.56%, COc1ccc(/C=C2\SC(=S)N(CC(=O)OCC(=O)Nc3ccc(C)cc3Cl)C2=O)cc1 1.09%, CN1C[C@@H]2[C@@H]3C(=O)N(Cc4ccccc4)C(=O)[C@@H]3[C@](C)(C1=O)N2C(=O)c1ccc(Br)cc1 5.77%, CCC(C(=O)OCC(=O)c1ccc(OC)cc1OC)c1ccccc1 (centres undefined) 5.77%, COc1ccccc1C(=O)NC(=O)COC(=O)c1nc(Cl)ccc1Cl 8.9%, Cc1cc(F)ccc1S(=O)(=O)N1CCCOC1CNC(=O)C(=O)NCc1ccc2c(c1)OCO2 (centres undefined) 2.65%, CCOC(=O)c1ccc(NC(=O)CC2OCCN(CC)C2=O)cc1 (centres undefined) 7.78%, CC(C)C(=O)Nc1cc(S(=O)(=O)Nc2cccc(Cl)c2)ccc1Cl 12.6%, CCCCc1c(C)c(C#N)c2nc3ccccc3n2c1Nc1c(C)n(C)n(-c2ccccc2)c1=O 8.78%, COc1ccc(/C=C/C(=O)OCC(=O)Nc2ccc3c(c2)OCO3)cc1 10.3%, COc1cccc(/C=C/C(=O)OCC(=O)Nc2ccc3c(c2)OCCO3)c1 14.2%, COc1cc(/C=C/C(=O)OCC(=O)Nc2ccc3c(c2)OCCO3)ccc1OCC#N 5.37%, COc1cccc(/C=C/C(=O)OCC(=O)Nc2ccc3c(c2)OCO3)c1 13%, CCOC(=O)CC1C(=O)NCCN1C(=S)NC(=O)c1ccccc1OC (centres undefined) 3.14%, CCN(CC(=O)Nc1ccc(NC(C)=O)cc1)C(=O)c1cn(-c2ccccc2)nc1-c1cccs1 7.68%, COc1ccc(C)cc1NC(=O)NC1CC(=O)N(c2ccc3c(c2)OCCO3)C1 (centres undefined) 10.3%, CCOc1ccc(/C=C\C(C)=N\O)cc1 8.33%, CC(/C=C/c1ccccc1)=N/O 4.32%, COc1ccc(Cl)cc1C(=O)NCCN1CCOCC1 3.67%, Cc1cccc(NS(=O)(=O)c2ccc(C)c(C(=O)NCC(c3ccco3)N3CCCCC3)c2)c1 (centres undefined) 4.69%, COc1ccc(/C(C)=N/Nc2ccc(C(=O)O)cc2)cc1OC -0.19%, C=CC(=O)N1c2ccccc2Sc2ccc(NC(=O)OCC)cc21 6.2%, CC(=O)c1ccc2c(c1)N(C)c1ccccc1S2 18.2%, C/C(=N\Nc1ccc(C(=O)O)cc1)c1ccc(Br)cc1 14%, C/C(=N\NC(=O)c1ccccc1F)c1cccc(NC(=O)c2ccc(C)cc2)c1 5.2%, CCOC(=O)Nc1ccc2c(c1)N(C(=O)CN(C)C)c1ccccc1S2 -22.2%, COC(=O)c1ccc2c(c1)NC(=O)c1ccccc1S2 8.59%, C/C(=N\NC(=O)c1ccccc1F)c1cccc(NC(=O)c2ccccc2)c1 4.16%, Cc1ccc(CN2[C@@H](Cc3ccccc3)C(=O)CS2(=O)=O)cc1 3.43%, O=C(NNC(=O)c1n[nH]c2ccccc12)c1ccccc1 4.79%, CN1CCN(c2cc(C(F)(F)F)nc(-c3ccccn3)n2)CC1 1.81%, C=CCn1c(SCc2ccc(C(=O)OC)cc2)nnc1-c1sc(N)nc1C 3.61%, COc1ccccc1CCNC(=O)NC1CCCCC1 3.38%, Cc1ccccc1N(CC(=O)NCCc1ccccc1)C(=O)c1ccc(N2CCCC2)nc1 -2.74%, COc1cccc(OC)c1C(=O)NC(=S)NCc1cccnc1 6.24%, CCC1CCCCN1C(=O)COc1ccc2c(c1)OCO2 (centres undefined) 2.24%, Cc1ccc(C(=O)c2c3ccc([N+](=O)[O-])cc3[n+]([O-])n2CCCN)cc1 8.83%, CC(=O)Nc1cccc(/C(C)=N/NC(=O)c2ccc(O)cc2)c1 0.87%, C/C(=N\NC(=O)c1ccc(O)cc1)c1cccc(NC(=O)c2ccc(Cl)cc2)c1 8.52%, Cc1cccc(C(=O)Nc2cccc(C(=O)N3CCOCC3)c2)c1 -5.11%, COCCNC(=S)Nc1cc(OC)c(NC(=O)c2ccco2)cc1OC 3.43%, COCCNC(=S)Nc1cc2oc3ccccc3c2cc1OC 17.8%, CC(=O)N1CCc2c(sc(NC(=O)Cc3ccc(C)cc3C)c2C#N)C1 -2.35%, Cc1nn(-c2ccccc2)c(C)c1-c1cc(C(=O)N/N=C/c2ccc(O)cc2)[nH]n1 19.3%, COc1ccc(/C=N/NC(=O)c2nc(-c3ccccc3)cc(-c3ccccc3)n2)cc1O 24.5%, COc1ccc(/C=N/NC(=O)c2nc(-c3ccccc3)n(-c3ccccc3)n2)cc1 -5.29%, Cc1cc(C(=O)N/N=C/c2c(C)nn(-c3ccccc3)c2C)n[nH]1 -3.78%, Cc1cccc(-n2cnc(C(=O)N/N=C\c3ccc(Br)cc3)c2)n1 12.1%, COc1ccc(/C=N/NC(=O)c2nc(-c3ccccc3)cc(-c3ccccc3)n2)cc1OC 11.2%, Cc1cccc(-n2cnc(C(=O)N/N=C/c3ccccc3)c2)n1 6.69%, COc1ccc(/C=N/NC(=O)c2nc(-c3ccccc3)n(-c3ccccc3)n2)cc1OC 6.46%, O=C1CCC2(CC1)NC(=O)N(c1ccccc1)N2 -10.2%, O=C1CNC(=S)N1CCOc1ccccc1 -1.2%, COc1ccc(S(=O)(=O)Nc2cc(C(=O)NCCC(C)C)ccc2N2CCOCC2)cc1 -3.38%, CCOc1ccc(-c2cc(C(=O)N3CCCC3)c3ccccc3n2)cc1 1.87%, CCOC(=O)COc1ccccc1-c1ccno1 5.09%, COc1ccc(S(=O)(=O)Cc2ccc(C(=O)NCC(OC)OC)o2)cc1 5.28%, CCC1C(=O)NCCN1C(=O)c1cc(COc2cc(C)ccc2C)on1 (centres undefined) 13.8%, O=C(NCc1cccnc1)c1ccccn1 3.14%, O=C(Nc1cnccn1)Nc1ccc(Cl)cc1Cl -2.37%, O=C(CCc1c[nH]c2ccccc12)NCCc1ccccc1 7.24%, O=C(CCc1c[nH]c2ccccc12)NCCc1ccc(Cl)cc1 6.06%, Cc1ccc(NC(=O)C(OC(=O)c2cnc(C)cn2)c2ccccc2)c([N+](=O)[O-])c1 (centres undefined) 4.33%, O=C(COc1ccc2cc(Br)ccc2c1)N1CCCC1 8.08%, Cc1[nH]nc(-c2ccc(O)c(C)c2O)c1Oc1ccccc1 18.4%, CCOc1ccc(-c2n[nH]c(C)c2Oc2ccc(OC)cc2)c(O)c1 11%, COc1ccc(-c2[nH]ncc2-c2csc(C)n2)c(O)c1 13.3%, CCCOC(=O)c1ccc(Oc2c(-c3ccc(O)cc3O)n[nH]c2C)cc1 19.3%, O=S(=O)(N/N=C\c1ccccc1O)c1ccc(Cl)cc1 6.73%, O=C1CC(C(=O)Nc2ccc(Cl)cc2)S/C(=N\N=C\c2ccco2)N1 (centres undefined) 10.6%, COc1ccc(Nc2ccnc3ccccc23)cc1 3.59%, c1ccc(CCNc2ccnc3cc4ccccc4cc23)cc1 13.8%, COCCN1C(=O)N(c2ccccc2)C(=O)C1CC(=O)Nc1cc(OC)cc(OC)c1 (centres undefined) -13.2%, COC(=O)C(Cc1cncn1COCc1ccccc1)NC(=O)OC(C)(C)C (centres undefined) 4.31%, Cc1ccc2[nH]c3c(N4CCN(Cc5ccccc5)CC4)ncnc3c2c1 22.2%, c1ccc(CN2CCN(c3ncnc4c3[nH]c3ccccc34)CC2)cc1 20.2%, O=C(CCCc1ccccc1)Nc1ccnn1C1CCN(Cc2ccccc2F)CC1 7.8%, Cc1occc1C(=O)NNC(=O)C1CCCC1 0.63%, CNC(=O)NC(=O)C(C)N1CCN(C/C=C/c2ccccc2)CC1 (centres undefined) -5.37%, COc1cc(OC)cc(C(=O)N2CCN(Cc3cccc(F)c3)CC2)c1 27.4%, COc1ccc(CN2CCN(C(=O)c3cccc4ccccc34)CC2)cc1OC 30.3%, COc1ccc(CN2CCN(C)CC2)cc1OCc1ccccc1 8.63%, COc1cccc(CN2CCSCC2)c1 16.8%, COc1ccc(CN2CCOCC2)cc1OC 11.6%, COc1ccc(N2CCN(C(C)C(=O)N(C)Cc3ccccc3)CC2)cc1 (centres undefined) 11%, COc1ccc(CN2CCC(Cc3ccccc3)CC2)cc1OC 29.4%, O=C(CN(c1ccccn1)S(=O)(=O)c1ccccc1)N/N=C/c1cccc([N+](=O)[O-])c1 6.03%, CC(NC(=O)C1CCN(c2nnc(N3CCCC3=O)s2)CC1)c1ccccc1 (centres undefined) 1.18%, Cc1nn(-c2cc(C(F)(F)F)ccc2Cl)c2nc(C(F)(F)F)[nH]c(=O)c12 6.22%, CCN1C(=O)CC(N2CCN(c3cccc(OC)c3)CC2)C1=O (centres undefined) 7.87%, COc1ccc(CN2CCN(c3ncccn3)CC2)c(OC)c1 9.88%, COc1ccc(CN2CCN(S(=O)(=O)c3ccc(F)cc3)CC2)cc1OC 19.8%, COc1cc(CN2CCN(Cc3ccc(C)cc3)CC2)c([N+](=O)[O-])cc1OC 31.1%, COc1ccc(CN2CCN(c3ccccc3OC)CC2)c(OC)c1 25.9%, COc1cc(CN2CCN(Cc3ccc([N+](=O)[O-])cc3)CC2)c([N+](=O)[O-])cc1OC 28.4%, COc1ccc(CN2CCN(C(C)C(=O)N3CCc4ccccc43)CC2)cc1OC (centres undefined) 7.8%, CC(C(=O)N(C)Cc1cccc(F)c1)N1CCN(S(=O)(=O)c2ccc3c(c2)OCCCO3)CC1 (centres undefined) 4.74%, COc1cc(OC)c(OC)cc1CN1CCN(Cc2cccc(F)c2)CC1 9.82%

— PubChem BioAssay AID624330 (Southern Research Specialized Biocontainment Screening …, 2012)
